Screening data deposited in PubChem by several laboratories.
In the library only some 4.3% were active in any assay of this set; here they are far more common.
PfHsp40 rescue = rescue of PfHsp40-mediated yeast toxicity | S. cerevisiae expressing PfHsp40, growth rescue, ATP luminescence | growth rescue, % at 12.5 µM | 0.68% of 340,000 active | AID 504582; in the data active means growth rescue above about 28%, passing the limit was not always enough; inconclusive means no clear call, values can overlap the other calls;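 further: yeast W303a lacking pdr1 and pdr3 grown in galactose medium; growth measured after three days at 30 °C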
Autofluor counter = counter-screen for toxin protease inhibitors: compound fluorescence; compound autofluorescence counterscreen, microsphere flow cytometry; active compounds read high; fluorescence intensity (no concentration beside the values); 3.1% of 360,000 active; AID 624483; in the data active means fluorescence intensity above about 16000; inconclusive means no clear call, values can overlap the other calls
BoNT F protease = blocks Botulinum neurotoxin F light chain protease | Multiplex microsphere protease cleavage assay, flow cytometry | inhibition, % at 10 µM | 0.22% of 360,000 active; in the data active means inhibition above about 35%, passing the limit was not always enough; inconclusive means no clear call, values can overlap the other calls; further: plate controls were buffer without enzyme for full effect and enzyme alone for no effect
Anthrax LF inh2 = anthrax lethal factor protease inhibition | 0.12% of 360,000 active | multiplex microsphere protease cleavage assay, LF | P15917 | AID 588501 | inhibition, % at 10 µM; further: plate controls were buffer without enzyme for full effect and enzyme alone for no effect
MazF activator = increases E. coli MazEF RNase cleavage of RNA; FAM/BHQ RNA-DNA oligo cleavage fluorescence, 5 h; 0.32% of 350,000 active; AID 504720; activation, % at 20 µM; P0AE70; in the data active means activation above about 50%
BoNT A protease = inhibitors of Botulinum neurotoxin A light chain protease. multiplex microsphere protease substrate cleavage, flow cytometry. inhibition, % at 10 µM. 0.17% of 360,000 active; further: plate controls were buffer without enzyme for full effect and enzyme alone for no effect
* = called active by the depositor; ? = inconclusive; nt = no result shown. Unless noted, no stated cut-off is given here; in the data, active means inhibition above about 30%; inconclusive means no clear call, values can overlap the other calls; inactive means below that.

SMILES	PfHsp40 rescue	Autofluor counter	BoNT F protease	Anthrax LF inh2	MazF activator	BoNT A protease
CN(C)C1(CN=Cc2cc(Cl)cc([N+](=O)[O-])c2O)CCCCC1	42*	3284	-8	10	1	1
CC(=O)Oc1ccccc1/C=C/c1nc2ccccc2c(=O)o1	-1	3729	12	-3	-6	-2
NS(=O)(=O)c1cccc(NC(=O)CN2CCc3ccccc32)c1	0	4906	-10	-6	-15	-1
CCn1c(=O)c2c(nc3n2CCN3c2ccccc2)n(C)c1=O	-3	3257	-2	1	8	1
Cc1c(C(=O)NC2CCS(=O)(=O)C2)oc2ccccc12 (stereo unspecified)	0	5409	-3	0	7	2
Cc1csc(NC(=O)C(C)Oc2ccc(Cl)cc2C)n1 (stereo unspecified)	60*	5235	2	-1	-2	-1
CC(C)(C)OC(=O)C[C@H]1C/C=C\C[C@@H](CC(=O)N[C@@H](CO)Cc2ccccc2)C(=O)NC[C@H](c2ccccc2)OC1=O	-1	4052	-7	-1	-2	-1
Cc1cc(C)c2c(c1)/C(=C/C(=O)c1ccc(Br)s1)C(=O)N2	0	21983*	-8	-5	-8	?
Cc1ccc(OCC(=O)N2CCN(C(=O)c3ccco3)CC2)cc1	1	3896	-6	-4	4	-1
Cc1ccccc1NC(=O)C1CCN(c2cnccn2)CC1	2	21599*	-5	-3	2	-2
O=C(CSc1nnc(-c2ccncc2)n1C1CC1)c1cccs1	nt	3631	-3	-4	2	0
CC(=O)Nc1ccc(S(=O)(=O)Nc2nc3ccccc3nc2N2CCCCCC2)cc1	-1	23055*	1	-2	-5	?
Cc1ccc(Oc2ccccc2/C=C2\SC(=O)N(C)C2=O)cc1	-1	21464*	4	1	-6	3
Cc1ccc(C)c(Sc2ccc(NC(=O)CCl)cc2)c1	nt	nt	nt	nt	-5	nt
CCCCCC1NC(=O)NC1CCCCCC(=O)O (stereo unspecified)	-1	18045*	11	1	2	7
CN(CC(=O)Nc1ccc(F)cc1)C(=O)Cn1cnc2ccc(Cl)cc2c1=O	-1	nt	nt	nt	3	nt
Nc1cc2cccnc2cc1Cl	-1	3740	-14	5	1	2
C(=C\c1ccccc1)/CSc1nnc(-c2ccccc2)n1Cc1ccco1	2	23193*	1	-2	-9	1
O=C(NCCN1CCOCC1)c1cc(-c2ccc(Br)cc2)on1	-1	10811	-7	-2	-7	-1
CCOC(=O)C1C(=O)C=C(/C=C/c2ccc(N(C)C)cc2)CC1c1ccccc1 (stereo unspecified)	-1	4380	3	6	106*	7
C[C@@H]1NC(=O)N[C@@H]1CCCCCC(=O)O	-2	1754	14	-1	3	3
Cc1ccc(CSc2nnc(-c3ccc(S(=O)(=O)N4CCCC4)cc3)o2)cc1	-1	22758*	-5	-6	-41	0
CC1(c2nnnn2-c2ccc3c(c2)OCCO3)CCC(=O)N1C1CC1 (stereo unspecified)	nt	6344	-15	-2	nt	0
Cc1cccc(CN2CCN(CC(=O)O)C2=O)c1	-1	19589*	-2	-2	-3	-1
NS(=O)(=O)c1ccc(CNC(=O)CNC(=O)c2ccc(Br)o2)cc1	-1	3756	2	-4	-7	0
SMILES	PfHsp40 rescue	Autofluor counter	BoNT F protease	Anthrax LF inh2	MazF activator	BoNT A protease
COc1ccc(C2=NO[C@@H]3C(=O)N(C4CCCCC4)C(=O)[C@H]23)cc1OC	1	22002*	4	-1	8	1
O=C(CCS(=O)(=O)c1ccc(Br)s1)NCc1ccc2c(c1)OCO2	0	22950*	1	0	-1	?
CN(CC(=O)Nc1ccc(Cl)c(Cl)c1)CC(=O)N1CCc2ccccc21	nt	4076	-2	0	-2	-1
Cc1cccc(NC(=O)NCC(F)(F)F)n1	0	19660*	2	-9	4	?
O=C(NN=C1CCN(Cc2ccccc2)CC1)c1ccccc1O	21	5493	-10	-2	12	-1
O=C(Cn1c(-c2ccccc2)noc1=O)Nc1ccc(N2CCCCCC2)cc1	0	25078*	-12	-5	2	-5
